Bioassay records deposited in PubChem by National Center for Advancing Translational Sciences (NCATS).
PNC assembly inh – inhibitors of perinucleolar compartment assembly; PC3M PTB-GFP, PNC prevalence imaging, 16 h; hits give low values; activity change (PNC), negative = inhibition, % at 10 µM; 140,000 compounds, 3.1% hits;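 active = readout at or below -70, meaning at least 70% loss of cells showing the perinucleolar compartment, a nuclear body marking cancer cells; inconclusive = readout between -30 and a set limit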;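 note: plate controls were DMSO wells for no effect and camptothecin positive control wells for full effect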
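PC3M cells stably expressing PTB-GFP, 750–1000 cells/well, treated 16 h at 37 °C with compound (23 nl of library stock), in duplicate. After paraformaldehyde fixation and Hoechst stain, imaged at 20x; PNC prevalence scored by image analysis.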
HPGD block – blocks human HPGD enzyme activity. P15428. 150,000 compounds, 4.3% hits. Potency, µM, inactives show at the top dose activity change, negative = inhibition, hits mostly inhibitors. AID 894. purified HPGD, NADH fluorescence kinetic, PGE2 substrate; note: potency is the fitted concentration of half-maximal effect
Target sequence (P15428 whole entry, looked up): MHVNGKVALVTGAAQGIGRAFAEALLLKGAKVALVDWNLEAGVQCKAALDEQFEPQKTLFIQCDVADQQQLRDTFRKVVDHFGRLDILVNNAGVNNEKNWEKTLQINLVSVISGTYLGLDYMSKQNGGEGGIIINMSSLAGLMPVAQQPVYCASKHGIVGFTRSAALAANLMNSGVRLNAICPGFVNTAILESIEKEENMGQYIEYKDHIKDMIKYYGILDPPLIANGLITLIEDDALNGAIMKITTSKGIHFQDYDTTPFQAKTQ
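NADH formation kinetics: reaction with 30 uM PGE2 and 1 mM NAD+ (final), 20 nM enzyme, Tris-HCl pH 8 with Tween 20, after 15 min compound preincubation at room temperature. Fluorescence change, last versus first of five reads.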
ALDH1A1 block – ALDH1A1 (human) enzyme inhibition. P00352. Purified ALDH1A1, NADH fluorescence, propionaldehyde substrate. Potency, µM (doses to about 75.3 µM), for the others: top-dose activity, negative = inhibition, actives largely listed as inhibitors. 220,000 compounds, 7.3% hits. AID 1030;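 note: potency is the fitted concentration of half-maximal effect; plate controls were no enzyme wells and a reference inhibitor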
* = called active by the depositor; ? = inconclusive; nt = no result given; [ ] = remark or other dose. This is a sample that favours compounds with a hit; in the whole collection about 11% have one here. Unless noted, calls come from the whole dose curve; as a rule, active = well fitted inhibition curve with a large enough effect (not every such curve was filed as active); inconclusive = small, poorly fitted or top-dose-only effect, or another doubt; inactive = no such curve, though single readings can be large or run the other way. Unless noted, % is set by controls: 0 for no effect and ±100 for the full control effect.

SMILES	PNC assembly inh	HPGD block	ALDH1A1 block
COc1cc(/C=N/NC(=S)N/N=C/c2cc(OC)c(OC)c(OC)c2)cc(OC)c1OC	-109.4*	?	-4.3%
CCOc1ccc(NC(=O)c2ccc(NC(=O)Cc3n[nH]c(=O)c4ccccc34)cc2)cc1	nt	nt	-13.4%
Cc1cccc(N(CC(=O)N/N=C/c2ccc(OCC(=O)NCc3ccco3)cc2)S(C)(=O)=O)c1C	?	25.1µM*	-13.2%
CN(C)C(=O)c1cn(-c2ccccc2)nc1-c1cccc([N+](=O)[O-])c1	nt	nt	8.91µM*
O=C(CSc1nc(O)c(Cc2ccccc2)c(=O)n1-c1ccccc1)N1CCOCC1	17.0	-7.2%	-2.6%
CC(C)(C)C(=O)Nc1cc(NC(=O)C(C)(C)C)cc(C(=O)Nc2cc(C(=O)O)cc(C(=O)O)c2)c1	-27.4	-12.5%	4.4%
Fc1ccc(-c2nnc3sc(C4COc5ccccc5O4)nn23)cc1 (stereo unspecified)	-27.1	28.2µM*	0.9%
O=C(C[n+]1cc(-c2ccccc2)n2c1CCC2)c1cccs1	nt	nt	4.4%
CC1CCN(Cc2ccc(-c3nn[nH]n3)cc2)CC1	-16.0	-13.6%	9.9%
Nn1c(Cc2cccc3ccccc23)nnc1SCCOc1ccc(Br)cc1	8.4	14.1µM*	?
CN(C)/C=C1/C(=O)N(c2ccc([N+](=O)[O-])cc2)N=C1c1ccccc1	?	-15.4%	15.8µM*
CC(C)COc1ccc(C(=O)NC(CC(C)C)C(=O)O)cc1 (stereo unspecified)	25.4	nt	2.2%
Nc1ccccc1C(=O)NNC(=O)C(=O)/C=C(\O)c1ccccc1	nt	nt	11.2%
Cc1ccc(/C=C/C(=O)N2CCCC(C(N)=O)C2)o1 (stereo unspecified)	nt	nt	14.1µM*
COc1ccc(CNC(=O)C(c2ccncc2)N(C(=O)Cc2cccs2)c2ccccc2)cc1 (stereo unspecified)	-13.6	-2.5%	-7.1%
COc1ccc(-c2noc(CCC(=O)N3CCN(Cc4ccccc4)CC3)n2)cc1	-11.6	-5.1%	?
COc1cc(/C=N/NC(=O)COc2cc(C)cc(C)c2)ccc1OS(=O)(=O)c1ccc(C)cc1	?	-13.0%	?
CCN(CC)S(=O)(=O)c1cccc2c(N(C)C)cccc12	29.2	-20.7%	3.1%
COc1ccc(-c2nnn(CC(=O)c3ccc4c(c3)OCCO4)n2)cc1OC	?	-6.4%	28.2µM*
CC(=O)N1N=C(c2ccc(C)o2)CC1c1cccc(F)c1 (stereo unspecified)	nt	nt	14.1µM*
COC(=O)c1c(NC(=O)c2ccc(C)cc2)sc(Cc2ccccc2)c1C	-11.2	?	-15.4%
Cc1cccc(NC(=O)CSc2nnc(Cn3cnc4ccccc43)o2)c1	0.5	-1.2%	?
COc1ccc(Nc2nnc(SCC(=O)Nc3ccc4[nH]c(=O)[nH]c4c3)s2)cc1	nt	nt	15.8µM*
O=S(=O)(NCCSc1ccc(Cl)cc1)c1ccc(F)cc1	70.2	-11.0%	?
Cc1cc(/C=C2\SC(=S)N(Cc3ccco3)C2=O)c(C)n1-c1ccccc1	-21.7	?	0.0891µM*
SMILES	PNC assembly inh	HPGD block	ALDH1A1 block
COc1ccc(-c2coc3cc4oc(=O)cc(C)c4cc23)cc1F	20.3	?	-12.7%
COc1cc(NC2c3ncccc3C(=O)N2Cc2ccco2)cc(OC)c1OC (stereo unspecified)	nt	nt	-8.3%
CO[C@H]1COC(=O)CCC[C@H](C)[C@H](OC)COC(=O)C/C=C\[C@@H]1C	nt	nt	6.4%[13.5 µM]
O=C(Cn1ncc(Cl)c(Cl)c1=O)N1CCN(Cc2ccccc2)CC1	nt	nt	28.2µM*
CCCCC(CC)C/C=C1\CC(C(=O)OCC)Oc2ccccc21 (stereo unspecified) (tested in a mixture with another compound)	nt	-4.6%	-5.6%
CCCN1CNC(=S)N(c2cc(C)ccc2C)C1	-100.0*	-8.3%	-2.9%
O=c1c2ccccc2oc2nc(-c3ccco3)n(-c3ccccc3)c(=O)c12	2.0	30.2%	-12.0%
CCCN(CC(=O)Nc1ccc(C(N)=O)cc1)CC(=O)Nc1cc(Cl)ccc1Cl	nt	nt	11.4%
O=C(NC(=S)Nc1nc2c(s1)CSc1ccccc1-2)c1ccccc1	3.2	20µM*	?
C=C1C(=O)OC2C1CC/C(C)=C/CCC1(C)OC21 (stereo unspecified)	nt	-14.2%	?
O=C1C(=O)N(Cc2cccc([N+](=O)[O-])c2)c2ccccc21	155.1	?	0.0501µM*
Cc1cc2n(n1)C(c1cccs1)Nc1ccccc1-2 (stereo unspecified)	-10.9	-24.8%	-4.3%
COc1ccc2nc(NC(=O)C3CCCN3S(=O)(=O)c3ccc(C)cc3)sc2c1 (stereo unspecified)	?	-14.9%	-1.0%
COc1cc(C(=O)NCC2CCCO2)cc(OC)c1OC (stereo unspecified)	-21.7	-0.2%	9.5%
Cc1nc(Cl)c(C(=O)NC(=O)Nc2cccc(C(F)(F)F)c2)c(C)c1[N+](=O)[O-]	23.1	-13.8%	4.7%
Cc1cccc(-n2c(C)nc3cc(C(=O)NCc4ccc5c(c4)OCO5)ccc32)c1	84.7	-21.5%	-2.5%
Cc1ccc(S(=O)(=O)Nc2ccc(S(=O)(=O)Nc3ncccn3)cc2)cc1	?	0.7%	?
O=C(O)COc1ccc(Br)cc1/C=N/O	-10.3	-14.1%	3.1%
